An excerpt weighted towards active compounds, which were near 8.8% of everything screened.
HTT aggregate: inhibitors of mutant huntingtin aggregate formation in PC12 cells. PC12 HttQ103-GFP aggregates, Acumen cytometry, 40 h. Potency, µM (series often up to 46.1 µM), inactives show at the highest dose activity change, negative = inhibition, most hits filed as inhibitors. hit rate 1.1% among 220,000; also: % is scaled to controls: 0 for no effect and ±100 for the full control effect; nearly all actives have a fitted effect of over 60% in size
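Compounds (qHTS titration) were added to PC12 cells expressing an ecdysone-driven HTT exon 1 Q103–GFP fusion after induction with 100 nM tebufenozide. Aggregate formation was measured as GFP objects in cell lysates.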
ALDH1A1 inh: blocks purified human ALDH1A1 activity. Purified ALDH1A1, NADH fluorescence, propionaldehyde substrate. hit rate 7.3% among 220,000. P00352. Potency, µM (titrated, usually from 75.3 µM), inactives show top-dose activity, negative = inhibition, most hits filed as inhibitors; active = well fitted inhibition curve with a large enough effect, not every such curve was filed as active; inconclusive = small, poorly fitted or top-dose-only effect, or another doubt; inactive = no such curve, though single readings can be large or run the other way;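 also: plate controls were no enzyme wells and a reference inhibitor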
Target sequence (P00352 whole entry, looked up): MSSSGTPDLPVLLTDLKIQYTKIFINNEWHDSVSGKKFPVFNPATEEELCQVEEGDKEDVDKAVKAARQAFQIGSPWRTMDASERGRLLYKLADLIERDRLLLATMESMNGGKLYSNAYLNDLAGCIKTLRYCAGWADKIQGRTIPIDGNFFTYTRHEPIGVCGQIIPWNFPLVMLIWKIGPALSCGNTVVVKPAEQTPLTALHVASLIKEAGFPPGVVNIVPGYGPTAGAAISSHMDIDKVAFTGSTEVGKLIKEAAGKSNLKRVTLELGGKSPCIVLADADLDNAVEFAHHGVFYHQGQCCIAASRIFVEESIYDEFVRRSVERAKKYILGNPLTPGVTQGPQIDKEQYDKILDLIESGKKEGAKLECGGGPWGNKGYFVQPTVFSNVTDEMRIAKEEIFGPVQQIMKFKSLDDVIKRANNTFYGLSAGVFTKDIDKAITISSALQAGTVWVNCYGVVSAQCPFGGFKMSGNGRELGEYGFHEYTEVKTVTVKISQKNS
Lamin A splicing: modulators of lamin A splicing; AID 1487; Potency, µM (highest dose often 46.1 µM), for inactives: at the highest dose ratio change, negative = inhibition, usual class: inhibitors; hit rate 0.01% among 200,000; HeLa LMNA splicing GFP/RFP minigene ratio, 48 h; active = well fitted inhibition curve with a large enough effect in the signal ratio, with a control signal flat, not every such curve was filed as active; inconclusive = small, poorly fitted or top-dose-only effect, or effect the other way, or a change in a side signal; the % refers to the signal ratio; also: % is scaled to controls: 0 for no effect and ±100 for the full control effect
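S3 HeLa cells stably expressing lamin A-EGFP splicing minigene plus DsRed2, 600 cells/well, 48 h compound exposure at 37C. Laser-scanning cytometry; analysed as GFP (500-530 nm)/RFP (575-640 nm) total intensity ratio; 0.5% DMSO vehicle.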
HPGD block: HPGD (human) dehydrogenase inhibition | P15428 | purified HPGD, NADH fluorescence kinetic, PGE2 substrate | Potency, µM, inactives show at the highest dose activity change, negative = inhibition, usual class: inhibitors | hit rate 4.3% among 150,000; active = well fitted inhibition curve with a large enough effect, not every such curve was filed as active; inconclusive = small, poorly fitted or top-dose-only effect, or another doubt; inactive = no such curve, though single readings can be large or run the other way; also: % is scaled to controls: 0 for no effect and ±100 for the full control effect
Target sequence (P15428 whole entry, looked up): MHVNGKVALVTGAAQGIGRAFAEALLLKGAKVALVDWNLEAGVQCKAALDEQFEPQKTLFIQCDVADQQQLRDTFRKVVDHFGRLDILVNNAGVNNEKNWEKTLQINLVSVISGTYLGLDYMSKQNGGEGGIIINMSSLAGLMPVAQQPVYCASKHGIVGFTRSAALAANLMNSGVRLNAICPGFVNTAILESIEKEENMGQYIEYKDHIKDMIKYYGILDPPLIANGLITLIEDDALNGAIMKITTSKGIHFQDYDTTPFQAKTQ
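NADH formation kinetics: reaction with 30 uM PGE2 and 1 mM NAD+ (final), 20 nM enzyme, Tris-HCl pH 8 with Tween 20, after 15 min compound preincubation at room temperature. Fluorescence change, last versus first of five reads.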
HTT ATP protect: protects HTT-Q103 PC12 cells, measured by ATP | Potency, µM (top dose mostly 56.4 µM), without a hit: cytoprotection (ATP increase), usual class: activators | AID 1471 | hit rate 0.14% among 230,000 | PC12 HTT-Q103 induced, cytoprotection, ATP luminescence, 40 h; also: % of control where 0% means no effect; nearly all actives have a fitted effect of over 45% in size
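Rat PC12, Q103 Htt exon1-GFP fusion, ecdysone promoter; tebufenozide inducer 100 nM final; compound titration; qHTS, 1500 cells/well; ATPlite luminescent read.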
Numbers without * were called inactive; ? = inconclusive; . = not tested or not shown; [ ] = dose if it differs, or a comment. Unless noted, calls follow the shape of the dose curve; as a rule, active = well fitted curve in the direction sought with a large enough effect; inconclusive = small, poorly fitted or top-dose-only effect, or another doubt; inactive = no such curve, though single readings can be large; an effect the other way counts as inactive or inconclusive. Potency is read from the fitted curve at half-maximal effect.

SMILES	HTT aggregate	ALDH1A1 inh	Lamin A splicing	HPGD block	HTT ATP protect
COc1cccc(C(=O)N2CCN(C(=O)c3cccc4ccccc34)CC2)c1OC	?	?	1%	-13%	-2%
Nc1nc2ccc(S(=O)(=O)N3CCCCC3)cc2s1	21%	6.3µM*	-14%	14µM*	7%[10 µM]
O=C(Nc1cccc2[nH]ncc12)c1ccc(F)cc1	5µM*	5%	?	?	-15%
COc1ccccc1CCNC(=O)C(=O)NCC(c1cccs1)S(=O)(=O)c1ccc(C)cc1 (stereo unspecified)	.	.	11%[46 µM]	.	.
Fc1ccc(-n2c(-c3ccc4ccccc4n3)n[nH]c2=S)cc1Cl	?	1%	.	.	.
COc1ccc(NS(=O)(=O)c2cc(C)ccc2NC(=O)c2cc(C)oc2C)cc1	?	7.9µM*	?	-18%	-71%[10 µM]
O=C(NC(Cc1c[nH]c2ccccc12)c1nnc2n1CCCCC2)c1ccccc1Cl (stereo unspecified)	?	-3%	12%	25µM*	-2%
CN1CCN(C(=O)c2cccc(COc3cc(Cl)ccc3Cl)c2)CC1	-3%	10µM*	9%	-7%	-1%[0.074 µM]
CCOc1ccc(NC(=S)NNC(=O)c2cc(Br)ccc2Cl)cc1	?	13µM*	.	.	.
O=C(Cn1[nH]c(=O)c2ccccc2c1=O)Nc1ccc(-c2nnc3n2CCCCC3)cc1	-14%	14µM*	7%	3.5µM*	7%
O=C(CCCn1c(=O)[nH]c2ccccc2c1=O)N1CCN(c2ccccc2)CC1	.	.	-1%[46 µM]	.	.
O=S(=O)(NCCc1csc2nc(-c3ccc(Cl)cc3)nn12)c1ccc2c(c1)OCCO2	.	.	11%[46 µM]	.	.
O=C(OCC(=O)N1CCN(c2ccccc2)CC1)c1ccco1	0%	2.2µM*	1%	-14%	6%
CCC(CC)C(=O)N1CCc2cc(OC)c(OC)cc2C1COc1ccccc1OC (stereo unspecified)	.	.	-8%[46 µM]	.	.
COc1cccc(-n2ccnc2SCC(=O)Nc2cccc3ccccc23)c1	.	.	-18%[46 µM]	.	.
COc1ccc(/C=C/C(=O)c2ccc(O)cc2O)cc1OC	.	?	.	14µM*	.
O=C(NNC(=O)c1cccs1)c1ccc(Cl)c(Cl)c1	0%	0%	-1%	-5%	19%[10 µM]
O=C(N/N=C/c1ccsc1)c1ccc2ccccc2n1	-5%	-10%	2%[46 µM]	.	7%
O=C(Nc1cc(S(=O)(=O)N2CCOCC2)ccc1N1CCCCC1)c1cc(-c2ccccn2)nc2ccccc12	?	7.1µM*	.	.	-18%[10 µM]
Cc1[nH]c2ccccc2c1C1=NNC(=Nc2ccc(F)cc2)SC1	?	20µM*	?	-4%	9%[10 µM]
Cc1ccc2oc(=O)cc(CN3CCN(C/C=C/c4ccccc4)CC3)c2c1	14%[9.22 µM]	.	.	.	-7%[10 µM]
CN(C)/N=C/c1c(O)ccc2ccccc12	-26%	-2%	12%	32µM*	6%
Cc1nn(-c2ccccc2)c2nc(C(Cl)(Cl)Cl)[nH]c(=O)c12	17%[9.22 µM]	.	.	.	1%[10 µM]
c1cncc(-c2nn3c(Cn4nnc5ccccc54)nnc3s2)c1	-20%	7.1µM*	?	13µM*	-11%[0.074 µM]
CC(C)c1ccc(CNc2n[nH]c(-c3ccco3)n2)cc1	.	.	20%[46 µM]	.	.
SMILES	HTT aggregate	ALDH1A1 inh	Lamin A splicing	HPGD block	HTT ATP protect
CCN(CC)C1CCN(C(=O)CCc2nnc(CCCCc3ccccc3)o2)C1 (stereo unspecified)	-42%[9.22 µM]	-7%	.	.	17%[10 µM]
O=[N+]([O-])c1ccc2[nH]c(O)c(N=NC(=S)NCC3CCCO3)c2c1 (stereo unspecified)	-20%	0.79µM*	?	-8%	-6%[10 µM]
Cn1nc(-c2ccc(N3CCOCC3)c(NS(=O)(=O)c3ccc(Cl)cc3)c2)c2ccccc2c1=O	22%	-10%	?	-9%	-52%
COC(=O)c1c(NC(=O)CN2C(=O)NC3(CCc4ccccc4C3)C2=O)sc2c1CCCCC2 (stereo unspecified)	6%	?	3%	-16%	.
O=C(c1ccc(-c2ccc([N+](=O)[O-])cc2)o1)N1CCCCC1	-1%	11µM*	?	7.1µM*	-17%[10 µM]
COc1ccc(CNc2nc(NCc3ccc(OC)cc3)n(C(=O)c3ccncc3)n2)cc1	-1%[9.22 µM]	?	.	.	-1%[10 µM]
COCCNC(=O)CCN1C(=O)c2cccnc2Oc2ccc(C)cc21	.	.	9%[46 µM]	.	.
COc1ccc(CCNC(=O)CC2SC(=NCCc3ccccc3)NC2=O)cc1 (stereo unspecified)	8%	28µM*	-10%	-8%	-11%[10 µM]
COc1ccc(CCC(C)Nc2ccc(F)c(F)c2)cc1 (stereo unspecified)	11µM*	?	-9%	-9%	3%[10 µM]
C=CCC1(CC=C)CCCN1C(=O)CC1C(=O)NCCN1Cc1cccc(OC)c1OC (stereo unspecified)	0%[9.22 µM]	7%	8%[46 µM]	.	11%[10 µM]
CC(C)c1nn2c(=O)cc(COC(=O)c3ccccc3NC(=O)c3cccs3)nc2s1	.	.	-1%[46 µM]	.	.
CCn1c(/C=C/N(C)c2ccccc2)[n+](CC)c2ccc(Cl)cc21	4.5µM*	?	?	-14%	-59%[10 µM]
CCn1c(=O)c(C(=O)Nc2ccsc2C(=O)OC)c(O)c2ccccc21	7.1µM*	?	-9%	?	?
COc1cc(O)oc1C=Nc1ccc(Cl)cc1Cl	13%	14µM*	9%	?	-1%
O=C(Nc1cccc(Cl)c1)C1CCCN(c2nn3cc(-c4ccc(F)cc4)nc3s2)C1 (stereo unspecified)	.	.	4%[46 µM]	.	.
CCCCc1cc2c(cn1)=C(OC(=O)c1cccs1)C(C)(OC(=O)CC)C(=O)C=2 (stereo unspecified)	.	3.2µM*	?	-8%	-35%[10 µM]
O=C(CCNc1ccccc1)c1cccc([N+](=O)[O-])c1	-3%	?	-7%	.	-6%
Cc1nc(NC(=O)c2ccccc2)sc1-c1csc(NCc2ccccc2)n1	-28%	?	1%	?	-34%
O=C(C[n+]1cc(-c2ccc(Cl)cc2)n2c1CCC2)Nc1nc(-c2ccc(F)cc2)cs1	-6%[9.22 µM]	.	.	.	-20%[10 µM]
O=C(CNC(=S)NC(=O)c1ccc(Cl)cc1)c1ccccc1	18%	8.9µM*	13%	-5%	.
Brc1ccc(C2C3=C(Nc4ncnn42)c2ccccc2OC3c2ccncc2)cc1 (stereo unspecified)	10µM*	11%	?	-10%	-61%
O=C(COC(=O)CNC(=O)c1sc2ccccc2c1Cl)Nc1c(Cl)cc(Cl)cc1Cl	3%	7%	8%	-11%	.
O=C(/C=C/c1ccco1)NC(=S)Nc1ccccn1	13%	?	-2%	16µM*	-2%
O=C(CN1C(=O)c2ccccc2C1=O)N1CCN=C1c1ccccc1	4%[9.22 µM]	.	.	.	3%[10 µM]
CCO[C@@H]1OC(C(=O)NCc2ccccc2)=C[C@H](c2cn(C(C)=O)c3ccccc23)[C@H]1CCCO	5%[9.22 µM]	?	.	.	3%[10 µM]
O=C(CNC(c1ccccc1)c1ccccc1)Nc1c(F)cccc1F	-10%	-1%	-1%	1%	1.3µM*
Cc1c(Cl)c([N+](=O)[O-])nn1CCCC(=O)Nc1sc2c(c1C(N)=O)CCC(C)C2 (stereo unspecified)	?	5%	-9%	5µM*	-7%[10 µM]
CCCCOCC1CN(c2ccccc2)C(=O)CS1 (stereo unspecified)	-14%	13µM*	-3%	-5%	15%

Screening results: PubChem, National Center for Advancing Translational Sciences (NCATS)
